{"source": "PubChem BioAssay (NCATS)", "note": "Results filed as inconclusive are left out. Values without a mark were called inactive. The source made the active and inactive calls. Calls follow the shape of the dose curve; as a rule, active = well fitted inhibition curve with a large enough effect in the repeat runs; inconclusive = weak or mixed curves; inactive = flat fitted curve, though single readings scatter. % is scaled to controls: 0 for no effect and ±100 for the full control effect; potency is read from the fitted curve at half-maximal effect.", "data": [{"molecular_target": "Cytochrome P450 2D6 (Homo sapiens) (UniProt P10635)", "sequence (P10635 whole entry, looked up)": "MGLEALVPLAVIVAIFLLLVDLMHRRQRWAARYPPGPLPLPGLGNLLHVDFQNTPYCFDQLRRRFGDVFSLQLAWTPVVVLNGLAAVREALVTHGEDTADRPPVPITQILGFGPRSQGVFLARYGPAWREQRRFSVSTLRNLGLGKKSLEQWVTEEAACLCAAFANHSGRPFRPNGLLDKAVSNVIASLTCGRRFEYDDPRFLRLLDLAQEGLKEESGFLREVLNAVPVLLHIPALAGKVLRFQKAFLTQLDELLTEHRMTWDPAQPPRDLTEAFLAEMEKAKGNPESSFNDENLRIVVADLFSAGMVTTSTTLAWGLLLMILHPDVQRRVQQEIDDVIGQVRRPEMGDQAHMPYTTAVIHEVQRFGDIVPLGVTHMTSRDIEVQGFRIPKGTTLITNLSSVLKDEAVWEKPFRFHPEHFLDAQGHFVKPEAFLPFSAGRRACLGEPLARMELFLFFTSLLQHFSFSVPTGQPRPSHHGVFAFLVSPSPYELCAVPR", "assay": "Cytochrome P450 family 2 subfamily D member 6 (CYP2D6) small molecule antagonists: luciferase biochemical (cell-free) qHTS assay (AID 1645840); also: nearly all actives have a fitted effect of over 55% in size", "settings": "P450-Glo CYP2D6 enzyme, luciferin luminescence, 1 h; series mostly up to 57.4 µM; activity change, negative = inhibition: at the top concentration", "method": "National Center for Advancing Translational Sciences [NCATS] Assay Overview: Cytochrome P450 (CYP) enzymes are membrane-bound hemeproteins that play a key role in metabolism of drugs and xenobiotics. Assaying the effect of chemicals on CYP isozymes is useful to minimize the adverse drug reactions and toxicities in drug development process. Chemical compounds were tested for their effect on CYP enzyme activities by using P450-Glo (TM) screening systems (Promega Corporation, Madison, WI). These systems provide a luminescent method containing proluciferin substrates and are converted to luciferin products by CYP isozymes. The luciferin products formed are detected with a luciferin detection reagent, and the amount of light produced is proportional to CYP activity. P450-Glo (TM) CYP2D6 screening system (Catalog. No. V9890) was used to detect the compounds that interfere in CYP2D6 activity.\nAssay Protocol Summary: Two ul of enzyme-substrate mix was dispensed into medium binding white/solid 1536-well plates (Greiner Bio-One North America Inc., Monroe, NC) using a Flying Reagent Dispenser (FRD, Aurora Discovery, San Diego, CA). […] The assay plates were incubated at room temperature for 10 min. Then 2 ul of NADPH regeneration solution was added to each well of the assay plates using an FRD and incubated at room temperature for 1 h. The reaction was stopped by adding 4 ul of detection reagent using an FRD and after 20 min incubation at room temperature, the luminescence signal was measured using a ViewLux plate reader (Perkin Elmer, Shelton, CT). Data were expressed as relative luminescence units.", "units": {"activity change, negative = inhibition": "%"}, "values": [{"smiles": "COc1ccc(CCC(C)=O)cc1", "activity change, negative = inhibition": 1.36}, {"smiles": "CC(C(=O)O)c1ccc(/C=C2\\CCCCC2=O)cc1", "note": "(stereo not given)", "activity change, negative = inhibition": 5.71}, {"smiles": "O=C(Nc1ccc(S(=O)(=O)N2CCOCC2)cc1)c1cc(Cl)ccc1NS(=O)(=O)c1ccc(Cl)s1", "Potency": "15.5 µM (active)"}, {"smiles": "Cc1ccc(/C=N/n2c(-c3ccccc3)csc2=S)cc1", "activity change, negative = inhibition": -1.52}, {"smiles": "O=C1[C@@H]2[C@H]3CC[C@H](C3)[C@@H]2C(=O)N1CCCCN1CCN(c2ncccn2)CC1", "Potency": "15.5 µM (active)"}, {"smiles": "CC1c2ccccc2CN1NC(=O)c1ccc(Cl)c(S(N)(=O)=O)c1", "note": "(stereo not given)", "activity change, negative = inhibition": 5.58}, {"smiles": "CCCCCOc1ccccc1/C(=C\\SC)n1ccnc1", "Potency": "0.977 µM (active)"}, {"smiles": "CCCC(=O)c1cc(O)c(O)cc1O", "Potency": "31.7 µM (active)"}, {"smiles": "O=C(O)[C@H](O)[C@@H](O)[C@H](O[C@@H]1O[C@H](CO)[C@H](O)[C@H](O)[C@H]1O)[C@H](O)CO", "activity change, negative = inhibition": 3.96}, {"smiles": "COc1cc(/C=C/C(N)=O)cc(OC)c1OC", "activity change, negative = inhibition": 8.18}, {"smiles": "O=C(OCC1(COC(=O)c2cccnc2)CCCC(COC(=O)c2cccnc2)(COC(=O)c2cccnc2)C1O)c1cccnc1", "activity change, negative = inhibition": 1.08}, {"smiles": "O=C(O)C(=O)Nc1cccc(-c2nn[nH]n2)c1", "activity change, negative = inhibition": 6.16}, {"smiles": "O=C(Nc1ccc(Cl)cc1)Nc1ccc(Cl)c(Cl)c1", "activity change, negative = inhibition": -0.734}, {"smiles": "O=C(O)Cc1ccc(OCCNC[C@H](O)c2ccccc2)cc1", "activity change, negative = inhibition": 2.92}, {"smiles": "COC(=O)c1cc(Cl)c(NC(C)=O)cc1OC", "activity change, negative = inhibition": -17}, {"smiles": "COc1ccccc1OCC1CNC(=O)O1", "note": "(stereo not given)", "activity change, negative = inhibition": 4.23}, {"smiles": "O=C(NN1CCCC1)NS(=O)(=O)c1ccc(Cl)cc1", "activity change, negative = inhibition": 0.329}, {"smiles": "O=C(O)CNC(=O)CNC(=O)CNC(=O)CSC(=O)c1ccccc1", "activity change, negative = inhibition": 4.7}, {"smiles": "Cc1cccc(N(C)C(=S)Oc2ccc3c(c2)CCC3)c1", "activity change, negative = inhibition": 0.557}, {"smiles": "COc1cc(C=O)ccc1O", "activity change, negative = inhibition": 6.94}, {"smiles": "OCCCc1ccccc1", "activity change, negative = inhibition": 6.78}, {"smiles": "CCCc1ncc(C(=O)O)s1", "activity change, negative = inhibition": 6.9}, {"smiles": "CN(C)CCOC1=Cc2ccccc2Sc2ccc(Cl)cc21", "Potency": "1.1 µM (active)"}, {"smiles": "CCC(CN)=C(c1ccccc1)c1ccccc1", "Potency": "3.63 µM (active)"}, {"smiles": "COC(=O)C1=C(C)NC(COC(N)=O)=C(C(=O)OC(C)C)C1c1cccc(Cl)c1Cl", "note": "(stereo not given)", "Potency": "19.5 µM (active)"}, {"smiles": "CCCC(=O)OCOC(=O)C1=C(C)NC(C)=C(C(=O)OC)C1c1cccc(Cl)c1Cl", "note": "(stereo not given)", "Potency": "16.2 µM (active)"}, {"smiles": "C[C@]12CCC(=O)C=C1CC[C@@H]1[C@@H]2[C@@H](O)C[C@@]2(C)[C@H]1CC[C@]2(O)C(=O)COC(=O)CCC(=O)O", "activity change, negative = inhibition": -3.92}, {"smiles": "O=C(CCOCCOCCOCCOCCC(=O)Nc1c(I)cc(I)c(C(=O)O)c1I)Nc1c(I)cc(I)c(C(=O)O)c1I", "activity change, negative = inhibition": -3.18}, {"smiles": "N=C(N)c1ccc(OCCCOc2ccc(C(=N)N)cc2)cc1", "activity change, negative = inhibition": 7.26}, {"smiles": "CCCCC/C=C\\C/C=C\\CCCCCCCC(=O)NC(C)c1ccccc1", "note": "(stereo not given)", "Potency": "3.89 µM (active)"}, {"smiles": "O=C(O)Cn1c(=O)n(Cc2ccc(Br)cc2F)c(=O)c2ccc(Cl)cc21", "activity change, negative = inhibition": -1.49}, {"smiles": "NS(=O)(=O)c1cc2c(cc1Cl)CN(C1CCCCC1)C2=O", "activity change, negative = inhibition": 9.1}, {"smiles": "NC(=O)NS(=O)(=O)c1ccc(Cl)cc1", "activity change, negative = inhibition": -9.38}, {"smiles": "CO/N=C(/C(=O)N[C@@H]1C(=O)N2C(C(=O)[O-])=C(C[n+]3ccn4ncccc43)CS[C@H]12)c1nsc(N)n1", "activity change, negative = inhibition": -3.3}, {"smiles": "Cc1nc(N)nc(N)c1-c1ccc(Cl)c(Cl)c1", "Potency": "0.871 µM (active)"}, {"smiles": "C[C@@H]1C[C@H]2[C@@H]3CCC4=CC(=O)C=C[C@]4(C)[C@@]3(F)[C@@H](O)C[C@]2(C)[C@@]1(O)C(=O)COC(=O)c1ccncc1", "Potency": "1.23 µM (active)"}, {"smiles": "O=C(Nc1ccc(Cl)cc1)Nc1ccc(Cl)c(C(F)(F)F)c1", "Potency": "13.8 µM (active)"}, {"smiles": "COc1ccc2c(c1)CCCC2=O", "activity change, negative = inhibition": 0.0494}, {"smiles": "CC(CC1c2ccccc2CCc2ccccc21)CN(C)C", "note": "(stereo not given)", "Potency": "0.246 µM (active)"}, {"smiles": "CC(C)(C)c1ccc(C(=O)CCCCl)cc1", "activity change, negative = inhibition": -27.7}]}]}
